In PubChem BioAssay:
The source made the active and inactive calls.

Columns and labels:
[1] = E. coli DRC41 culture turbidity changes, primary screen, E. coli filamentation inducer project, strain DRC41, OD650, 48 h (AID 1152);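 further: E. coli MC1000 strain DRC41 lacking acrAB efflux pump and sulA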; conditions: E. coli DRC41 (acrAB sulA), higher = more signal, called active from +8 up or from −8 down
[2] = small-molecule binders of probe aLefty1, primary screen, biochemical, small-molecule microarray, 635/667 nm fluorescence (AID 1153); conditions: higher = more signal;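 further: score merges spot fluorescence with signal-to-noise ratio from the scanned slide images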
[3] = PSAC antagonists in infected red cells, primary screen, cell-based, P. falciparum Indochina, OD700, 1 h (AID 1154); conditions: P. falciparum Indochina infected RBC osmotic lysis, higher = more signal, called active from +8 up or from −8 down
[4] = PSAC antagonists in infected red cells, primary screen, cell-based, P. falciparum Indochina, OD700, 2 h (AID 1155);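 further: lysis reports solute entry through the parasite surface anion channel PSAC; channel blockers reduce lysis of infected cells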; conditions: P. falciparum Indochina infected erythrocytes, osmotic lysis OD700; higher = more signal, called active from +8 up or from −8 down
[5] = osmotic lysis modulators in infected erythrocytes, primary screen, PSAC antagonist project, cell-based, P. falciparum Indochina, OD700, 3 h (AID 1156); conditions: higher = more signal, called active from +8 up or from −8 down
[6] = PSAC antagonists in infected red cells, primary screen, cell-based, P. falciparum Indochina, OD700, 18 h (AID 1157); conditions: P. falciparum Indochina infected erythrocytes, osmotic lysis OD700, 18 h; higher = more signal, called active from +8 up or from −8 down
[7] = modulators of S6 phosphorylation in cells, primary screen, cell-based, A549, cytoblot, luminescence, serum-stimulated (AID 1158); conditions: A549 phospho-S6 cytoblot, 5 h, higher = more signal;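 further: serum-stimulated A549 lung adenocarcinoma cells; signal is phosphorylated S6 detected by cytoblot immunostaining with HRP secondary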
[8] = target: NADPH oxidase 2 (Homo sapiens) (UniProt P04839); experiment: NOX2-dependent H2O2 signal modulators, primary screen, NOX inhibitor project, cell-based, HEK293-NOX2, PMA-stimulated, Amplex Red fluorescence (AID 1159); conditions: 45 min, higher = more signal, called active from +8 up or from −8 down; further: test concentration not given here
[9] = target: NADPH oxidase 4 (Homo sapiens) (UniProt Q9NPH5); experiment: NOX4-dependent H2O2 signal modulators, primary screen, NOX inhibitor project, cell-based, HEK293-NOX4, tetracycline-induced, Amplex Red fluorescence (AID 1160); conditions: 45 min, higher = more signal, called active from +8 up or from −8 down
[10] = target: NADPH oxidase 5 (Homo sapiens) (UniProt Q96PH1); experiment: NOX5-dependent H2O2 signal modulators, primary screen, NOX inhibitor project, cell-based, HEK293-NOX5, Amplex Red fluorescence (AID 1161); conditions: HEK293-NOX5, ionomycin, 45 min, higher = more signal
Chain of NADPH oxidase 5 (Homo sapiens) (Q96PH1 whole entry, looked up): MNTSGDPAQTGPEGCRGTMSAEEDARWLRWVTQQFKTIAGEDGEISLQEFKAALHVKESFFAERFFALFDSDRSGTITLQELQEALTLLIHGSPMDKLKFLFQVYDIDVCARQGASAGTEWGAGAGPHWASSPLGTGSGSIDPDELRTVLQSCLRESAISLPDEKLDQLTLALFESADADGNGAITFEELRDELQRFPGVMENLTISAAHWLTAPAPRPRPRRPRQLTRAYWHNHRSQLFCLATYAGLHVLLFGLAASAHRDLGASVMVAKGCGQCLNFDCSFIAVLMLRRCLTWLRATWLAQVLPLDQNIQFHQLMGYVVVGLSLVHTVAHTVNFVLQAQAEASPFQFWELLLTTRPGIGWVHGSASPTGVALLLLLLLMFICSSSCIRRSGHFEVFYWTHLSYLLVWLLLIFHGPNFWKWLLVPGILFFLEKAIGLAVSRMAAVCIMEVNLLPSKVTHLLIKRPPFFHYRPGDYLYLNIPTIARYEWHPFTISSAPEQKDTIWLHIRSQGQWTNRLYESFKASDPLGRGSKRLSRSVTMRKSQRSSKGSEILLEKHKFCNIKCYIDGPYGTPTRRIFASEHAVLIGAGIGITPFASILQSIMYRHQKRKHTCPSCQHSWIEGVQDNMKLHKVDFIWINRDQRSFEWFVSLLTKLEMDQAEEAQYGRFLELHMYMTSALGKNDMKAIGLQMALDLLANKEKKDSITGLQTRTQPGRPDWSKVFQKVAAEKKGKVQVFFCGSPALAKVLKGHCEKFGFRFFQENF

Chain of NADPH oxidase 4 (Homo sapiens) (Q9NPH5 whole entry, looked up): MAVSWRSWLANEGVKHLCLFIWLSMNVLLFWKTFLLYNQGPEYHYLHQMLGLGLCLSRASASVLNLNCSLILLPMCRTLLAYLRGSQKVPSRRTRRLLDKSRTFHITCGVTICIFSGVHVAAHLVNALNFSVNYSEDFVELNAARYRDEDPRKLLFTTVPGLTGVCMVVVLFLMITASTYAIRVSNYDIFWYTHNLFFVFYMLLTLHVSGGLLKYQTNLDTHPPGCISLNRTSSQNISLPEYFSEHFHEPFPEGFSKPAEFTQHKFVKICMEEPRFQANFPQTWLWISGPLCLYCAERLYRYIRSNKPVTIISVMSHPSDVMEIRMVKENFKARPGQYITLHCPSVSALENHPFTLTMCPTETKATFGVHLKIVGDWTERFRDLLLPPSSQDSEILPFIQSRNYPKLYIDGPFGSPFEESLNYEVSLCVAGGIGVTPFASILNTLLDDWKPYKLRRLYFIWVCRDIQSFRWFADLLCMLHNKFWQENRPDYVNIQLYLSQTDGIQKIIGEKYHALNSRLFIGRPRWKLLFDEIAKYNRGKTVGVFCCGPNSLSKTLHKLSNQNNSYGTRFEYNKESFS
Chain of NADPH oxidase 2 (Homo sapiens) (P04839 whole entry, looked up): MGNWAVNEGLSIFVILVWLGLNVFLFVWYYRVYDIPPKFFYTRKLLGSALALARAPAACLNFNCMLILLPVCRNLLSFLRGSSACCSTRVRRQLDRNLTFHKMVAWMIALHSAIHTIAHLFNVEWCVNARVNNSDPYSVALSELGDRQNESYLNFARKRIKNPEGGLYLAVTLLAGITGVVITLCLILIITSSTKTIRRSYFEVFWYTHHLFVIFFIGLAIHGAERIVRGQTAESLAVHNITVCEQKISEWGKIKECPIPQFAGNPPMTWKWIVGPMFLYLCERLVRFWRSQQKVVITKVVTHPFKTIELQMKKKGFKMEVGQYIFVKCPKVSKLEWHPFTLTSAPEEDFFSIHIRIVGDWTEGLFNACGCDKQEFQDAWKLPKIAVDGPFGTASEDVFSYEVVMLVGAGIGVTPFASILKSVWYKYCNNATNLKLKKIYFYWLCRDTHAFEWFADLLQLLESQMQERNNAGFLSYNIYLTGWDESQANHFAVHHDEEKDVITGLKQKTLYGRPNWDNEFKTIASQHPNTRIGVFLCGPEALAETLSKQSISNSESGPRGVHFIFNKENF

SMILES	z-score [1]	composite z-score [2]	z-score [3]	z-score [4]	z-score [5]	z-score [6]	z-score [7]	z-score [8]	z-score [9]	z-score [10]
COc1ccc([Si](C)(C)[C@H]2[C@H](CCO)O[C@@]3(C(=O)N(Cc4cccc(N5C(=O)c6ccccc6Oc6ccccc65)c4)c4ccccc43)[C@@H]2C)cc1	0.253 (inactive)	0.119	2.63 (inactive)	2.78 (inactive)	0.979 (inactive)	1.6 (inactive)	0.87	-1.93 (inactive)	2.27 (inactive)	1.1
Cc1ccc(S[C@]2(C(=O)NC3CC3)CC(=O)N(C(C)C)[C@@H]2c2ccc(CO)cc2I)cc1	0.839 (inactive)	-0.703	5.84 (inactive)	-0.558 (inactive)	0.927 (inactive)	-1.31 (inactive)	2.32	0.828 (inactive)	-1.91 (inactive)	-2.33
COc1ccc(C(O)C2C=CC3C(=O)N(C)C(=O)C3N2N(c2ccccc2)c2ccccc2)cc1 (stereo not given)	-1.3 (inactive)	0.363	2.07 (inactive)	1.14 (inactive)	0.509 (inactive)	0.974 (inactive)	-0.478	-0.685 (inactive)	-2.05 (inactive)	-0.77
NCCCCCCNC(=O)[C@@H]1C[C@@H]2C(=O)N3CCC[C@H]3C(=O)N2[C@@H]1c1cccc(OCCO)c1	1.82 (inactive)	0.012	4.29 (inactive)	-0.643 (inactive)	1.53 (inactive)	-1.8 (inactive)	-0.0015	1.62 (inactive)	1.42 (inactive)	0.99
NC(=O)NCC#Cc1ccc2c(c1)[C@]1(C(=O)N2)[C@H](c2ccc(OCCO)cc2)N2[C@H](c3ccccc3)[C@H](c3ccccc3)OC(=O)[C@H]2[C@@H]1C(=O)O	0.53 (inactive)	-0.0536	2.54 (inactive)	-0.7 (inactive)	0.623 (inactive)	-1.3 (inactive)	1.61	1.97 (inactive)	0.325 (inactive)	-0.441
COc1ccc([Si](C)(C)[C@@H]2[C@@H](CC(=O)N3CCC[C@H]3CO)O[C@]3(C(=O)N(Cc4ccc(N5CCOC5=O)cc4)c4ccccc43)[C@H]2C)cc1	1.3 (inactive)	-0.0099	6.25 (inactive)	0.176 (inactive)	-1.52 (inactive)	-0.774 (inactive)	0.615	2.64 (inactive)	1.57 (inactive)	3.85
COC(=O)C(CC#Cc1ccc2c(c1)[C@]1(C(=O)N2)[C@H](c2ccccc2OCCO)N2[C@H](c3ccccc3)[C@H](c3ccccc3)OC(=O)[C@H]2[C@@H]1C(=O)N1CCc2cc(OC)c(OC)cc2C1)C(=O)OC	0.447 (inactive)	0.0215	3.28 (inactive)	2.24 (inactive)	2.54 (inactive)	1.25 (inactive)	-0.033	1.74 (inactive)	1.52 (inactive)	1.73
O=C1C[C@@](C(=O)O)(c2ccc([N+](=O)[O-])cc2)[C@@H](c2ccc(CO)cc2)N1C1CCCCC1	-0.485 (inactive)	0.0984	5.95 (inactive)	0.732 (inactive)	2.38 (inactive)	0.646 (inactive)	0.197	-0.127 (inactive)	-1.27 (inactive)	0.369
CC(C)OC(=O)CC(=O)CC(O)c1cccc([N+](=O)[O-])c1 (stereo not given)	1.27 (inactive)	0.318	3.27 (inactive)	0.79 (inactive)	-1.39 (inactive)	-0.295 (inactive)	2.1	-0.068 (inactive)	0.147 (inactive)	0.435
CCCC[C@H]1OB(O)C[C@H]2C1=C(COc1ccccc1)C[C@H]1C(=O)C=CC(=O)[C@H]12	1.55 (inactive)	-0.134	1.49 (inactive)	0.0962 (inactive)	0.129 (inactive)	0.134 (inactive)	-0.0871	-0.429 (inactive)	-1.48 (inactive)	-5.03
O=C1[C@@H]2[C@@H](CC(COc3ccccc3)=C([C@H](O)CCc3ccccc3)[C@@H]2CO)C(=O)N1Cc1ccccc1	0.17 (inactive)	-0.0867	27.8 (active)	21.8 (active)	-0.602 (inactive)	2.05 (inactive)	0.05	-2.32 (inactive)	-0.526 (inactive)	-1.59
CC(C)N1C(=O)c2ccccc2[C@@H](C(=O)NCC(F)(F)F)[C@@H]1c1ccc(CO)cc1	-0.234 (inactive)	0.0376	2.15 (inactive)	0.336 (inactive)	0.181 (inactive)	-0.0376 (inactive)	-0.165	0.74 (inactive)	0.912 (inactive)	-1.21
C=C(CCCC)C(=O)CC[C@H](OC(=O)c1ccccc1-c1ccccc1C(=O)O)c1ccc(OCCO)cc1	0.418 (inactive)	-0.199	12.3 (active)	1.38 (inactive)	1.49 (inactive)	0.847 (inactive)	-0.265	0.135 (inactive)	-0.406 (inactive)	-1.59
CC(C)NC(=O)[C@@H]1c2ccccc2C(=O)N(Cc2ccccc2C(F)(F)F)[C@H]1c1ccc(CO)cc1	0.0029 (inactive)	-0.556	2.58 (inactive)	0.0744 (inactive)	1.32 (inactive)	0.596 (inactive)	-0.262	1.21 (inactive)	-0.805 (inactive)	-1.97
CCCCC(O)C1C=CC2C(=O)N(c3ccccc3)C(=O)C2N1Nc1ccc([N+](=O)[O-])cc1 (stereo not given)	0.372 (inactive)	0.683	14.2 (active)	1.38 (inactive)	0.371 (inactive)	-1.06 (inactive)	0.581	-1.08 (inactive)	-1.65 (inactive)	-0.302
CC1CC/C=C\[C@H]2OC34C=CCN(Cn5nnc6ccccc65)C(=O)[C@H]3N(CCCCCCO)C(=O)[C@@H]4C2C(=O)O1 (stereo not given in full)	0.699 (inactive)	0.0999	0.59 (inactive)	-0.139 (inactive)	-0.248 (inactive)	0.527 (inactive)	1.2	1.02 (inactive)	0.515 (inactive)	2.37
C=CCNC(=O)[C@H]1[C@@H]2C(=O)O[C@@H](c3ccccc3)[C@@H](c3ccccc3)N2[C@@H](c2ccc(OCCO)cc2)[C@]12C(=O)Nc1ccccc12	0.738 (inactive)	1.21	10.1 (active)	1.01 (inactive)	-0.444 (inactive)	0.81 (inactive)	0.0226	1.87 (inactive)	0.841 (inactive)	-0.101
N#Cc1ccc(NN2C(C(O)C3CC=CCC3)C=CC3C(=O)N(c4ccccc4)C(=O)C32)cc1 (stereo not given)	-0.411 (inactive)	0.364	16.9 (active)	3.34 (inactive)	0.889 (inactive)	1.14 (inactive)	-0.723	-1.21 (inactive)	-2.27 (inactive)	-2.39
CN1C(=O)C2C(C1=O)C1C=C(c3ccc(CO)cc3)C2C(C2CC2)N1C (stereo not given)	0.235 (inactive)	-0.177	0.773 (inactive)	0.892 (inactive)	0.472 (inactive)	0.184 (inactive)	0.691	-1.19 (inactive)	-0.394 (inactive)	0.163
C=CCN1C(=O)[C@]2(O[C@H](CCn3cc([C@H](O)c4ccccc4)nn3)[C@@H]([Si](C)(C)c3ccc(OC)cc3)[C@@H]2C)c2cc(NC(=O)c3ccc(OC)cc3)ccc21	0.294 (inactive)	0.179	5.48 (inactive)	2.21 (inactive)	2.59 (inactive)	1.18 (inactive)	-0.0732	0.51 (inactive)	0.564 (inactive)	-0.0881
[N-]=[N+]=NCc1ccccc1[C@@H]1OC(c2ccc(OCCCO)cc2)=N[C@]1(Cc1ccccc1N=[N+]=[N-])C(=O)NCC(O)CO (stereo not given in full)	0.553 (inactive)	1.31	20.2 (active)	5.06 (inactive)	1.09 (inactive)	1.1 (inactive)	-0.0256	-0.868 (inactive)	0.704 (inactive)	1.5
CC(C)(C)N1CC=CC23O[C@@H]4/C=C\CCCOC(=O)C4[C@H]2C(=O)N(CCCCCO)[C@@H]3C1=O (stereo not given in full)	-0.81 (inactive)	-0.191	0.373 (inactive)	0.135 (inactive)	-1.09 (inactive)	0.0116 (inactive)	-0.786	1.16 (inactive)	0.0398 (inactive)	1.21
CO[C@H]1O[C@H](CO)[C@@H](OC(=O)Nc2ccccc2)[C@H](OC(=O)Nc2ccccc2)[C@H]1OC(=O)Nc1ccccc1	0.492 (inactive)	0.264	4.11 (inactive)	1.04 (inactive)	0.406 (inactive)	0.912 (inactive)	0.22	-7.66 (inactive)	-1.15 (inactive)	-2.32
COC(=O)[C@H](Cc1ccc(O)cc1)N[C@@H](/C=C/C1CC1)[C@H](O)Cc1ccccc1	-0.571 (inactive)	-0.275	0.963 (inactive)	0.496 (inactive)	0.098 (inactive)	-0.0396 (inactive)	-0.557	0.0285 (inactive)	0.516 (inactive)	-0.929
O=C1NC(=O)C2C1C=CC(C(O)c1ccc([N+](=O)[O-])cc1)N2Nc1ccccn1 (stereo not given)	-0.55 (inactive)	-0.112	0.406 (inactive)	0.74 (inactive)	0.067 (inactive)	0.581 (inactive)	-0.466	-0.728 (inactive)	-2.61 (inactive)	-1.96
Cc1ccc(S[C@]2(C(=O)NCCCN(C)C)CC(=O)N(Cc3ccccc3C(F)(F)F)[C@@H]2c2ccc(CO)cc2I)cc1	-0.527 (inactive)	-0.629	3.14 (inactive)	0.684 (inactive)	0.32 (inactive)	0.377 (inactive)	-0.579	-0.632 (inactive)	-1.08 (inactive)	1.96
